Measured values from PubChem BioAssay (EPA / NIEHS).
Several values for one entry are separate records, joined by “and”; a condition that tells them apart may be missing. Equal values may be shown once. Where a structure was tested more than once in an assay, its records may differ in their call. Activity calls are given as the source filed them. Rule for the calls: active = hit-call score of the fitted dose curve at least 0.9, where 1 is the maximum; inactive = score below 0.9.

Read-out: Macrophage colony-stimulating factor (MCSF), CSF1 (gene 1435)
Assay: BSK_LPS_MCSF: BioMAP Diversity Plus: LPS Assay for Macrophage colony-stimulating factor (MCSF) Biomarker Activity (AID 2283083)
Conditions: primary human HUVEC with PBMC; actives raise or lower the signal
Method in brief: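 HUVEC + PBMC co-culture (human primary), 24 h post-dose; M-CSF by ELISA; gain/loss of signal fitted bidirectionally vs DMSO baseline.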

Compound | outcome | AC50
O=C(O)CCC(F)(F)C(F)(F)C(F)(F)C(F)(F)C(F)(F)F | inactive | –
COc1cccc(O)c1 | inactive | –
NC(=NCCCCCCN=C(N)/N=C(\N)Nc1ccc(Cl)cc1)/N=C(\N)Nc1ccc(Cl)cc1 | – | 4.92 µM (active)
Clc1ccc(Nc2nnc(Cc3ccncc3)c3ccccc23)cc1 | inactive | –
O=C(CC(=O)C(F)(F)C(F)(F)C(F)(F)F)c1cccs1 | inactive | 30 µM (active)
CCCCCCCCCCCCCCCCCC[N+](C)(C)Cc1ccccc1 | – | 2.73 µM (active)
Oc1c(Cl)cc(Cl)cc1Sc1cc(Cl)cc(Cl)c1O | – | 26.3 µM (active)
CCCCCCCCCCCC | inactive | –
O=C(O)C(F)(F)OC(F)(F)C(F)(F)OC(F)(F)C(F)(F)OC(F)(F)C(F)(F)C(F)(F)C(F)(F)F | – | 55.1 µM (active) and 44.7 µM (active)
OCCN1CN(CCO)CN(CCO)C1 | – | 25.7 µM (active)
Cc1cccc2c1ccc1ccccc12 | inactive | –
O=P(O)(O)CCC(F)(F)C(F)(F)C(F)(F)C(F)(F)C(F)(F)C(F)(F)F | inactive | –
O=C(NCc1ncc(C(F)(F)F)cc1Cl)c1c(Cl)cccc1Cl | inactive | –
CCCCCCCCCCCCOS(=O)(=O)O | inactive | –
O=C(CCCN1CCC(O)(c2ccc(Cl)cc2)CC1)c1ccc(F)cc1 | inactive | –
CCCCCCCCCCCCCCC | inactive | –
O=S(=O)(O)C(F)(F)C(F)(F)C(F)(F)C(F)(F)C(F)(F)C(F)(F)C(F)(F)C(F)(F)C(F)(F)C(F)(F)F | inactive | –
OCC(F)(F)C(F)(F)C(F)(F)C(F)(F)C(F)(F)C(F)(F)C(F)(F)C(F)(F)C(F)(F)C(F)(F)C(F)(F)F | inactive | 0.417 µM (active)
CN(Cc1cnc2nc(N)nc(N)c2n1)c1ccc(C(=O)N[C@@H](CCC(=O)O)C(=O)O)cc1 | inactive | –
Cc1ccc(N=Nc2c(O)ccc3ccccc23)c(C)c1 | inactive | –
CN(CCO)S(=O)(=O)C(F)(F)C(F)(F)C(F)(F)C(F)(F)C(F)(F)C(F)(F)C(F)(F)C(F)(F)F | inactive | –
O=P(O)(O)CCC(F)(F)C(F)(F)C(F)(F)C(F)(F)C(F)(F)C(F)(F)C(F)(F)C(F)(F)F | – | 27.7 µM (active) and 30 µM (active)
O=C(c1ccccc1)c1ccccc1 | inactive | –
Cc1[nH]nc2c1N=C(c1ccccc1Cl)c1cc([N+](=O)[O-])ccc1N2 | – | 3.38 µM (active)
OCC(CO)(CBr)CBr | inactive | –
O=C1c2ccc(O)c(O)c2C(=O)c2c(O)ccc(O)c21 | inactive | –
COC1=CC(=O)C[C@@H](C)[C@]12Oc1c(Cl)c(OC)cc(OC)c1C2=O | inactive | –
N=C(N)c1ccc(OCCCCCOc2ccc(C(=N)N)cc2)cc1 | – | 13.5 µM (active)

Read-out: Tissue Factor, F3 (gene 2152)
Assay: BSK_LPS_TissueFactor: BioMAP Diversity Plus: LPS Assay for Tissue Factor Biomarker Activity (AID 2283084)
Conditions: primary human HUVEC with PBMC; actives raise or lower the signal
Method in brief: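 HUVEC/PBMC co-culture, LPS-activated; CD142 ELISA read 24 h post-dose; bidirectional curve fit vs DMSO negative control.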

Compound | outcome | AC50
O=C(O)CCC(F)(F)C(F)(F)C(F)(F)C(F)(F)C(F)(F)F | inactive | –
COc1cccc(O)c1 | inactive | –
NC(=NCCCCCCN=C(N)/N=C(\N)Nc1ccc(Cl)cc1)/N=C(\N)Nc1ccc(Cl)cc1 | – | 4.98 µM (active)
Clc1ccc(Nc2nnc(Cc3ccncc3)c3ccccc23)cc1 | inactive | –
O=C(CC(=O)C(F)(F)C(F)(F)C(F)(F)F)c1cccs1 | inactive | 10.4 µM (active)
CCCCCCCCCCCCCCCCCC[N+](C)(C)Cc1ccccc1 | – | 2.69 µM (active)
Oc1c(Cl)cc(Cl)cc1Sc1cc(Cl)cc(Cl)c1O | – | 34 µM (active) and 33.6 µM (active)
CCCCCCCCCCCC | inactive | 16.7 µM (active)
O=C(O)C(F)(F)OC(F)(F)C(F)(F)OC(F)(F)C(F)(F)OC(F)(F)C(F)(F)C(F)(F)C(F)(F)F | – | 54.8 µM (active) and 30 µM (active)
OCCN1CN(CCO)CN(CCO)C1 | – | 20 µM (active)
Cc1cccc2c1ccc1ccccc12 | – | 3.97 µM (active)
O=P(O)(O)CCC(F)(F)C(F)(F)C(F)(F)C(F)(F)C(F)(F)C(F)(F)F | inactive | 5.95 µM (active)
O=C(NCc1ncc(C(F)(F)F)cc1Cl)c1c(Cl)cccc1Cl | inactive | –
CCCCCCCCCCCCOS(=O)(=O)O | inactive | –
O=C(CCCN1CCC(O)(c2ccc(Cl)cc2)CC1)c1ccc(F)cc1 | – | 20 µM (active)
CCCCCCCCCCCCCCC | inactive | –
O=S(=O)(O)C(F)(F)C(F)(F)C(F)(F)C(F)(F)C(F)(F)C(F)(F)C(F)(F)C(F)(F)C(F)(F)C(F)(F)F | inactive | 13.3 µM (active)
OCC(F)(F)C(F)(F)C(F)(F)C(F)(F)C(F)(F)C(F)(F)C(F)(F)C(F)(F)C(F)(F)C(F)(F)C(F)(F)F | inactive | –
CN(Cc1cnc2nc(N)nc(N)c2n1)c1ccc(C(=O)N[C@@H](CCC(=O)O)C(=O)O)cc1 | inactive | –
Cc1ccc(N=Nc2c(O)ccc3ccccc23)c(C)c1 | – | 7.3 µM (active)
CN(CCO)S(=O)(=O)C(F)(F)C(F)(F)C(F)(F)C(F)(F)C(F)(F)C(F)(F)C(F)(F)C(F)(F)F | inactive | –
O=P(O)(O)CCC(F)(F)C(F)(F)C(F)(F)C(F)(F)C(F)(F)C(F)(F)C(F)(F)C(F)(F)F | inactive | –
O=C(c1ccccc1)c1ccccc1 | inactive | –
Cc1[nH]nc2c1N=C(c1ccccc1Cl)c1cc([N+](=O)[O-])ccc1N2 | – | 4.61 µM (active)
OCC(CO)(CBr)CBr | inactive | –
O=C1c2ccc(O)c(O)c2C(=O)c2c(O)ccc(O)c21 | inactive | –
COC1=CC(=O)C[C@@H](C)[C@]12Oc1c(Cl)c(OC)cc(OC)c1C2=O | inactive | –
N=C(N)c1ccc(OCCCCCOc2ccc(C(=N)N)cc2)cc1 | inactive | –
